HP1b chromo inh = inhibitors of HP1-beta chromodomain binding to methylated histone tails | 390,000 tested, 0.56% active | P83916 | AID 540317 | Potency, µM (top dose mostly 114 µM), for the others: at the highest dose activity change, negative = inhibition, actives largely listed as inhibitors | AlphaScreen HP1-beta / biotin-H3K9me3 peptide binding; note: nearly all actives have a fitted effect of over 70% in size
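Compound inhibition of the preformed complex between 50 nM HP1-beta and 50 nM biotinylated H3K9me3 peptide was read by AlphaScreen. Buffer was PBS pH 7.4 with 0.01% Tween-20. Incubations ran 30 min at room temperature, with 10 ug/mL donor/acceptor beads.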
BAZ2B inh = blocks human BAZ2B; 360,000 tested, 4.4% active; Potency, µM (doses to about 114 µM), for inactives: at the highest dose activity change, negative = inhibition, usual class: inhibitors; AlphaScreen BAZ2B-H3K14Ac peptide displacement; AID 504333; Q9UIF8; note: % is set by controls: 0 for no effect and ±100 for the full control effect; nearly all actives have a fitted effect of over 60% in size
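BAZ2B 50 nM plus b-H3(5-23)K14Ac 50 nM, PBS pH 7.4/0.01% Tween-20, 30 min RT; compound added (max 110 uM), 30 min RT; streptavidin donor/Ni-chelate acceptor beads 10 ug/mL final, 20 min dark; AlphaScreen read.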
Sfp inh = blocks B. subtilis Sfp PPTase activity. Q9F4F7. Biochemical Sfp PPTase activity, qHTS. Potency, µM, inactives show largest response in the series, negative = inhibition, usual class: inhibitors. 310,000 tested, 3.5% active. AID 1490;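 note: the enzyme is Sfp with the accession as filed and its product quenches rhodamine fluorescence; 0% = enzyme reaction without inhibitor and -100% = no enzyme wells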
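Sfp 15 nM + cpd, 15 min RT; start w/ rhodamine-CoA 5 uM, BHQ-2-YbbR 12.5 uM (final); 50 mM Hepes pH 7.6, 10 mM MgCl2, 0.01% NP-40, 0.01% BSA; read 525/598 nm at 0 and 30 min.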
JMJD2A Tudor inh = inhibitors of human JMJD2A Tudor domain; O75164; AlphaScreen JMJD2A-Tudor / H3K4me3 peptide binding; Potency, µM (titrated, usually from 114 µM), for inactives: top-dose activity change, negative = inhibition, most hits filed as inhibitors; 390,000 tested, 4.4% active; note: % is set by controls: 0 for no effect and ±100 for the full control effect; nearly all actives have a fitted effect of over 50% in size
Target sequence (O75164 whole entry, looked up, the tested form may be a part): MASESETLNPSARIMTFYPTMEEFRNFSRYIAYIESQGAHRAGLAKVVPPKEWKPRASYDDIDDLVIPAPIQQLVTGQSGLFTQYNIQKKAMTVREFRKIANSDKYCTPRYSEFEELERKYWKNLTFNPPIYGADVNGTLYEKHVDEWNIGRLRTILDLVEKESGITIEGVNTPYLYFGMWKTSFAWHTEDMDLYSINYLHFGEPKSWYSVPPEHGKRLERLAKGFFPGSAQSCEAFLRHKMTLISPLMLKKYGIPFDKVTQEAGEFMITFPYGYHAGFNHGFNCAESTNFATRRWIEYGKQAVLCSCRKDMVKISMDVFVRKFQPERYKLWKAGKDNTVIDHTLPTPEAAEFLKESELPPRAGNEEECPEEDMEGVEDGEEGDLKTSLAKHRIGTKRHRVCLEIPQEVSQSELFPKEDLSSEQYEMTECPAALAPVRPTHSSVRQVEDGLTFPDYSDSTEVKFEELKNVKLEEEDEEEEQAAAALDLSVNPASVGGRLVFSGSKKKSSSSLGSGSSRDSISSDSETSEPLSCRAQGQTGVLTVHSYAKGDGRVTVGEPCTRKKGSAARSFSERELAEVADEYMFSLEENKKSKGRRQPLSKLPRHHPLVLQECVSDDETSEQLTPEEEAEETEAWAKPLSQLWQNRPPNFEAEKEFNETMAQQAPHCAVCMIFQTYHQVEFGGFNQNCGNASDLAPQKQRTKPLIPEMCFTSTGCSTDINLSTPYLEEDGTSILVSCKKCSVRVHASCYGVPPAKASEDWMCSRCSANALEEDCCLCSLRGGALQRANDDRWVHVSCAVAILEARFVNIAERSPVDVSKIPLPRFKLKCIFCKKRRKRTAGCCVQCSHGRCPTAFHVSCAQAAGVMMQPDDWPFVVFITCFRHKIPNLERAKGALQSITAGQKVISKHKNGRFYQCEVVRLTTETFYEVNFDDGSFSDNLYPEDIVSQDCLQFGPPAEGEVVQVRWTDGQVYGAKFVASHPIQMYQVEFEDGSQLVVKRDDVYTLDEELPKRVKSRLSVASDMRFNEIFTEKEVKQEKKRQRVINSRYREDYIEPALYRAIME
L3MBTL1 inh = inhibitors of human L3MBTL1. 230,000 tested, 0.66% active. AlphaScreen L3MBTL1–H3K9me1 peptide binding. Q9Y468. Potency, µM (doses to about 57.1 µM), without a hit: at the top dose activity, negative = inhibition, most hits filed as inhibitors; note: % is set by controls: 0 for no effect and ±100 for the full control effect; nearly all actives have a fitted effect of over 60% in size
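L3MBTL1 (50 nM) pre-complexed 30 min with biotinylated H3(1-15)K9me1 peptide (75 nM), then compounds added for 30 min at room temperature; AlphaScreen streptavidin donor/nickel chelate acceptor beads (10 ug/mL final) read after 30 min dark incubation.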
G9a inh = inhibitors of human histone lysine methyltransferase G9a. Potency, µM (top dose mostly 102 µM), for inactives: at the top dose activity, negative = inhibition, hits mostly inhibitors. G9a H3K9 monomethylation, AlphaScreen, 2 h. Q96KQ7. AID 504332. 350,000 tested, 8.8% active; note: % is set by controls: 0 for no effect and ±100 for the full control effect; nearly all actives have a fitted effect of over 75% in size
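AlphaScreen read-out: biotin-H3K9 peptide (500 nM) methylation by 20 nM enzyme with 20 uM SAM, 2 h at room temperature after 15 min compound preincubation; anti-monomethyl H3K9 antibody plus donor/acceptor beads, 10 min dark.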
An asterisk follows results filed as active; ? = inconclusive; · = not tested or not shown; [ ] = another dose, or the depositor's remark. Shown are actives, neighbours in structure and some others; about 12% of the full set was active somewhere. Calls come from the whole dose curve; as a rule, active = well fitted curve in the direction sought with a large enough effect; inconclusive = small, poorly fitted or top-dose-only effect, or another doubt; inactive = no such curve, though single readings can be large; an effect the other way counts as inactive or inconclusive. Potency is the fitted concentration of half-maximal effect.

SMILES | HP1b chromo inh | BAZ2B inh | Sfp inh | JMJD2A Tudor inh | L3MBTL1 inh | G9a inh
O=C(COC(=O)CNC(=O)c1ccc(Cl)c([N+](=O)[O-])c1)NCC1CCCO1 (stereo not given) | 37% | -2% | · | -9% | 9% | 10%[12.7 µM]
Cc1cc([N+](=O)[O-])c2c(c1C)C1C=CCC1C(c1ccccn1)N2 (stereo not given) | · | · | ? | · | ? | 28µM*
COc1ccc(OC)c(S(=O)(=O)N2CCN(C(=O)CCc3ccccc3)CC2)c1 | 17% | · | · | -13% | · | ·
CCOc1cc(N2CCOCC2)c(OCC)cc1NC(=O)CN1C(=O)NC(C)(c2ccc(OC)cc2)C1=O (stereo not given) | 26% | · | · | -26% | · | ·
CCN(CC)CCCNC(=O)c1cc(-c2ccc(OC)c(OC)c2)on1 | 10% | 0% | · | -9% | · | 4%[59 µM]
Cc1c(Cl)cccc1NC(=S)Nc1ccc2[nH]c(=O)[nH]c2c1 | -12% | -24% | 56µM* | 5%[11.4 µM] | · | 15%[12.7 µM]
Cc1ccc(CSc2nncn3c2cc2sccc23)cc1 | 33% | -3% | · | 3% | · | -1%[59 µM]
O=C(NNc1nc2cc3c(cc2s1)OCCO3)c1ccccc1 | 22% | -32% | -2% | -32% | -21% | 40µM*
C[n+]1cc[nH]c1SCC(=O)c1ccccc1 | 0% | -31% | -25% | -30% | · | 50µM*
CCCn1c(=O)[nH]c(=O)c2c(C(=O)OCC)cc(-c3cccs3)nc21 | 28% | -23% | -8% | ? | 10% | -3%
O=C(COc1ccc(Br)cc1)NCCNC(=O)c1ccncc1 | 25% | -3% | 8% | -5% | · | 81%
COCCn1c(CCC(=O)O)ccc1-c1cccs1 | 17% | -30% | -10% | -15% | -2% | 50µM*
Cc1ccc2nc(N(Cc3cccnc3)C(=O)C3CCCCC3)sc2c1 | 33% | -13% | · | -9% | · | 9%[59 µM]
CCn1c(CNC(=O)COc2ccc(C(C)C)cc2)nnc1SCC(=O)Nc1cc(F)ccc1C | 18% | -33% | 13% | 28µM* | 2% | ?
Cn1nnc2sc3c(c2c1=O)CCCC3 | -19% | ? | 50µM* | -4% | 2% | ?
CCCC(=O)NC(c1ccccc1)c1ccc2cccnc2c1O (stereo not given) | 51% | 25µM* | 11% | 45µM* | ? | 7%
COC(=O)Cc1cc(=O)[nH]c(Nc2nc3ccccc3o2)n1 | 28% | 9% | 2% | -9% | 10% | 57%[12.7 µM]
Cc1ccc(S(=O)(=O)N2CCC3(CC2)OCCN3S(=O)(=O)c2c(C)cc(C)cc2C)cc1 | 31% | -24% | · | -9% | 2% | -28%
Cc1ccc(S(=O)(=O)N2CCN(c3nc(-c4ccco4)nc4ccccc34)CC2)cc1 | · | · | · | -23% | · | ·
COC(=O)CCC(=O)OC1(C)C(=O)C2=CN(CC(C)C)C(c3ccc(OC)cc3)=CC2=C(Br)C1=O (stereo not given) | · | 40µM* | ? | · | · | 0%[12.7 µM]
O=C(CC1C(=O)NCCN1CC1CCCCC1)NCc1cccc(F)c1F (stereo not given) | -1% | -25% | 3% | -17% | -1% | -8%
Cn1c(=O)c(=O)n(C)c2cc(N3CCCC3)c(NC(=O)c3ccccc3F)cc21 | 24% | 1% | · | -7% | · | 4%[59 µM]
Cc1cc(C)cc(-n2c(C)cc(/C=N\NC(=O)COc3cccc4cccnc34)c2C)c1 | 2% | ? | -13% | ? | -10% | 45µM*
CCOC(=O)c1ccc(C(=S)N2CCCC2)cc1 | ? | -5% | 40µM* | -15% | · | 10µM*
COC(=O)Cn1c2ccccc2c2nc(=O)cc(C)n21 | 41% | 9% | 16% | -15% | · | -3%
SMILES | HP1b chromo inh | BAZ2B inh | Sfp inh | JMJD2A Tudor inh | L3MBTL1 inh | G9a inh
CC1CCCN(C(=O)N2c3ccccc3Sc3ccccc32)C1 (stereo not given) | 31% | -3% | -7% | 6% | · | 9%
N#C/C(=C/c1cn(-c2ccccc2)nc1-c1cccc(OCc2ccccc2)c1)C(=O)NCCCn1ccnc1 | ? | 10µM* | -27% | 40µM* | ? | -11%[59 µM]
c1ccc(-n2cnnc2SCc2cn3ccsc3n2)cc1 | 10% | -25% | -3% | -10% | 4% | ?
Cc1ccc(S(=O)(=O)/N=C2/NC(=O)/C(=C\c3ccccc3)S2)cc1 | -5% | · | · | -30% | -7% | ·
Cn1cnc2cc(NCc3ccc(Cl)cc3)ccc21 | -19% | ? | 5% | ? | -13% | 45µM*
NC(=O)C(=CNc1nc(-c2ccc(Cl)c(Cl)c2)cs1)C(N)=O | · | 45µM* | 22µM* | · | -44% | ·
COc1ccccc1N(/N=C1\Sc2ccccc2C1=O)C(C)=O | 0% | ? | 11% | ? | · | 5%[12.7 µM]
Cc1c(Cl)cccc1-n1c(-c2cccnc2)n[nH]c1=S | 43% | -2% | ? | 35µM* | -12% | 16%[12.7 µM]
COc1ccc(CNC(=O)C2CCCN(C(=O)N3CCOc4ccccc43)C2)cc1 (stereo not given) | 25% | -5% | · | -10% | · | -47%[59 µM]
O=S(=O)(Nc1ccc(-n2cnnn2)cc1)c1cccc(F)c1 | 52% | -3% | · | -4% | 4% | -8%
Cc1cn2c(=O)cc(COC(=O)c3ccc(NC(=O)COc4ccc(C)c(C)c4)cc3)nc2s1 | 22% | -13% | · | 12% | · | 0%[12.7 µM]
Cc1ccc(CONC(=O)c2ccc([N+](=O)[O-])cc2)cc1 | 22% | -1% | · | -14% | 0% | 46%[12.7 µM]
CCOc1ccccc1C(=O)NCC(c1ccc(N(C)C)cc1)N1CCc2ccccc21 (stereo not given) | ? | 5.6µM* | · | 10µM* | · | 13µM*
COc1ccc(C(Nc2ccccn2)c2ccc3ccc(C)nc3c2O)cc1C (stereo not given) | -15% | ? | · | ? | · | 8.9µM*
CN(C)CCCN(C(=O)c1sc2ccccc2c1Cl)c1nc2c(F)cccc2s1 | -7% | -17% | 50µM* | ? | -4% | 25µM*
C=CC[C@H](CC(=O)NCCO)C(=O)N[C@H](COC(=O)[C@H](CC=C)CC(=O)OC(C)(C)C)c1ccccc1 | 54% | · | · | -11% | -7% | ·
O=[N+]([O-])c1ccc(N/N=C/c2ccc[nH]2)cc1 | ? | 45µM* | ? | 56µM* | ? | 11µM*

Screening data (PubChem BioAssay)
